“And” between values parts separate entries of the source, which are not always exact repeats. Identical values can stand only once. Inconclusive results are not listed. A call without a number means that no potency is given here. The source made the active and inactive calls. Unless noted, the call rests on the fitted dose curve.
Experiments:
[1] = qHTS for Inhibitors of the Functional Ribonucleoprotein Complex (vRNP) of Lassa (LASV) Arenavirus: LASV Primary Screen - GLuc reporter signal (AID 1347082; calls by dose curve; tested in HEK293 reporter line; further: nearly all actives have a fitted effect of over 60% in size)
[2] = Confirmatory qHTS to identify inhibitors of SARS-CoV-2 cell entry (AID 1645844); further: potency means the concentration at half of the fitted maximal effect; nearly all actives have a fitted effect of over 45% in size
Procedure, shortened: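 Using stable human ACE2 Expi293F cells, compounds preincubated 1 hr before spike pseudoparticle infection; luciferase signal after 48 hr at 37C, 5% CO2, normalised to spike PP and no-fusion-protein PP wells.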

[3] = Primary qHTS to identify inhibitors of SARS-CoV-2 cell entry (AID 1645846); details: activity change, negative = inhibition: at 57.1 µM (top of the series) unless noted; further: nearly all actives have a fitted effect of over 45% in size; further: potency means the concentration at half of the fitted maximal effect
Procedure, shortened: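 HEK293 cells stably expressing human ACE2, pre-treated 1 h with compound, then infected with MLV particles pseudotyped with Wuhan-Hu-1 spike (C-terminal 19-aa truncation). Luciferase luminescence after 48 h at 37 °C, normalised to spike PP and bald PP.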

[4] = target: Nucleoprotein (Lymphocytic choriomeningitis virus (strain Armstrong)) (UniProt P09992); experiment: qHTS for Inhibitors of the Functional Ribonucleoprotein Complex (vRNP) of Lymphocytic Choriomeningitis Arenaviruses (LCMV): LCMV Primary Screen - GLuc reporter signal (AID 1347086); further: nearly all actives have a fitted effect of over 70% in size; further: potency means the concentration at half of the fitted maximal effect
Sequence of Nucleoprotein (Lymphocytic choriomeningitis virus (strain Armstrong)) (P09992 whole entry, looked up): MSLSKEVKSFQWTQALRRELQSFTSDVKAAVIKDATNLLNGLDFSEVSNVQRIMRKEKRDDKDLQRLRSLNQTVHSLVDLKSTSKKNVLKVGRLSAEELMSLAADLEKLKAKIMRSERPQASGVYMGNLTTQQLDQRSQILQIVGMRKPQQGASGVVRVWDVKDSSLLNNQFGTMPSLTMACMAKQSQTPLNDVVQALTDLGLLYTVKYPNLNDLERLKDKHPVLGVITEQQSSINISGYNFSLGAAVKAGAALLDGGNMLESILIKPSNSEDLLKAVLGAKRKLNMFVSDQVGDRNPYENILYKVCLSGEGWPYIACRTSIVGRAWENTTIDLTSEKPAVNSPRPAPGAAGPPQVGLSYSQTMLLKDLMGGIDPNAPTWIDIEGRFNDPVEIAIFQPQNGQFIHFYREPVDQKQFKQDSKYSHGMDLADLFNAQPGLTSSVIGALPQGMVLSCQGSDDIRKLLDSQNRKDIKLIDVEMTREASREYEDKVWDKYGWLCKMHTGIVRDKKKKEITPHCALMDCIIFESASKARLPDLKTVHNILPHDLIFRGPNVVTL

[5] = target: Alpha-galactosidase (Coffea arabica) (UniProt Q42656); experiment: Counterscreen for Glucocerebrosidase Inhibitors: qHTS Assay for Coffee Bean alpha-Galactosidase at pH 4.5 (AID 957; active means well fitted curve in the direction sought with a large enough effect; an effect the other way counts as inactive or inconclusive)
Sequence of Alpha-galactosidase (Coffea arabica) (Q42656 whole entry, looked up): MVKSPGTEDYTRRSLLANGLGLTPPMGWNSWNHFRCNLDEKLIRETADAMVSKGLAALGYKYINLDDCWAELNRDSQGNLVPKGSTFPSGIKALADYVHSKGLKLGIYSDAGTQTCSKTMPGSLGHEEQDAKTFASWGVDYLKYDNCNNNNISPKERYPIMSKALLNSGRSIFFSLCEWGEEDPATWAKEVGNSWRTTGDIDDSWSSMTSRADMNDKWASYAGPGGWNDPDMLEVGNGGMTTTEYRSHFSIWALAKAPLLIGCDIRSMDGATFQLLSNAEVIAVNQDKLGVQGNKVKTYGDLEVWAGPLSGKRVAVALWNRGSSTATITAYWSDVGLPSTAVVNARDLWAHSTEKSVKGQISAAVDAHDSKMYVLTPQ
Procedure, shortened: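 Fluorogenic read-out: 4-methylumbelliferone at Ex 365/Em 440 nm after NaOH/glycine stop (pH 10). Enzyme 2 nM, 4-MU-alpha-galactoside 80 uM, citrate buffer pH 4.5, 20 min RT; normalized to no-enzyme and enzyme controls.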

[6] = target: Alpha-galactosidase (Coffea arabica) (UniProt Q42656); experiment: Counterscreen for Glucocerebrosidase Inhibitors: qHTS Assay for Coffee Bean alpha-Galactosidase at pH 5.9 (AID 998; active means well fitted curve in the direction sought with a large enough effect; an effect the other way counts as inactive or inconclusive)
Procedure, shortened: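 In 50 mM citric acid pH 5.9 with 0.005% Tween-20, coffee bean enzyme hydrolyses 80 uM 4-MU alpha-D-galactopyranoside over 20 min at RT. Activity is normalized to controls; AC50 comes from Hill-modelled concentration-response data.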

[7] = Validation screen for inhibitors of Lassa infection (AID 463096)
[8] = Inducers of the Endoplasmic Reticulum Stress Response (ERSR) in human glioma: Validation (AID 504836; active means well fitted curve in the direction sought with a large enough effect; an effect the other way counts as inactive or inconclusive)
Procedure, shortened: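 Stably transfected U87-MG human glioma cells carrying a GRP78-based luminescent sensor were seeded at 1000 cells/well, pin-dosed with compounds and incubated 16 h. Luciferase reagent was then added, and end-point luminescence was read after 10 min at room temperature.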

[9] = Confirmatory qHTS for VERO E6 Cytotoxicity Assay: Counterscreen for SARS-CoV-2 CPE Assay (AID 1508605); further: nearly all actives have a fitted effect of over 60% in size
[10] = Primary qHTS for Huh7 cytotoxicity: counterscreen for inhibitors of MERS-S pseudotyped particle cell entry (AID 1479147); details: outcome: dose series up to 57.1 µM unless noted
[11] = Primary qHTS for inhibitors of MERS-S pseudo-typed particle cell entry (AID 1479149); further: nearly all actives have a fitted effect of over 60% in size
[12] = Primary qHTS for Vero E6 cytotoxicity: counterscreen for inhibitors of SARS-S pseudo-typed particle cell entry (AID 1479150); details: outcome: dose series up to 57.1 µM unless noted
[13] = Cytotoxicity counterscreen for inhibitors of SARS-CoV-2 cell entry (AID 1645845); further: nearly all actives have a fitted effect of over 50% in size
Procedure, shortened: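 After a 15 min room-temperature ATPLite 1step step, luminescence reflected ATP remaining in HEK293-ACE2 cells exposed to compound for 1 h plus 48 h at 37 C, with percent activity set by cell and no-cell controls.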

[14] = VSVG counterscreen qHTS to identify inhibitors of SARS-CoV-2 cell entry (AID 1645847); further: potency means the concentration at half of the fitted maximal effect; nearly all actives have a fitted effect of over 65% in size
Procedure, shortened: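 HEK293-ACE2 cells (Expi293F, human ACE2) pretreated 1 h with compound, then infected with MLV-based VSV-G pseudotyped particles for 48 h at 37 C; luciferase luminescence normalized to VSV-G PP and bald PP wells.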

[15] = Primary qHTS for inhibitors of SARS-S pseudo-typed particle cell entry (AID 1479145); further: nearly all actives have a fitted effect of over 45% in size

## O=C(NC1CC1)c1cccc(-c2ccc3c(NC(=O)C4CC4)n[nH]c3c2)c1
[1]
  Potency: inactive
[2]
  Potency: 17.1 µM (active)
[3]
  Potency: 7.94 µM (active)

## O=c1cccc2c1c1cc[nH]c3ccc(=O)n2c31
[1]
  Potency: inactive
[4]
  Potency: inactive

## CN(C)c1nc2c(Br)c(Br)c(Br)c(Br)c2[nH]1
[5]
  outcome: inactive
[6]
  outcome: inactive
[7]
  Potency: inactive
[8]
  outcome: inactive
[1]
  Potency: inactive
[4]
  Potency: inactive

## CN[C@@H](C)[C@H]1[C@H](O)C[C@@]2(C)[C@@H]3CC[C@H]4C(C)(C)[C@@H](NC)CC[C@@]45C[C@@]35CC[C@]12C
[1]
  Potency: inactive
[4]
  Potency: inactive
[9]
  Potency: inactive

## c1ccc(-c2oc3ncnc(NC[C@@H]4CCCO4)c3c2-c2ccccc2)cc1
[1]
  Potency: inactive
[4]
  Potency: inactive
[3]
  activity change, negative = inhibition: -93.9%

## Nc1ccn([C@@H]2O[C@H](CO)[C@@H](O)[C@H]2O)c(=O)n1
[1]
  Potency: inactive
[4]
  Potency: inactive
[10]
  outcome: inactive
[11]
  Potency: inactive
[12]
  outcome: inactive
[13]
  Potency: inactive
[3]
  activity change, negative = inhibition: -8.54%

## Nc1ncnc2n[nH]c(Nc3ccc(F)cc3)c12
[8]
  outcome: inactive
[1]
  Potency: inactive
[4]
  Potency: inactive

## CCc1cccc(CC)c1NC(=O)N1Cc2[nH]nc(NC(=O)c3ccc(N4CCN(C)CC4)cc3)c2C1
[1]
  Potency: inactive
[4]
  Potency: inactive
[13]
  Potency: inactive

## Cn1cnc(=N)c2[nH]cnc21
[1]
  Potency: inactive
[4]
  Potency: inactive
[13]
  Potency: inactive
[3]
  activity change, negative = inhibition: -0.211% [at 114 µM]

## COc1ccc(-c2cc(=O)c3c(O)c(OC)c(OC)cc3o2)cc1O
[1]
  Potency: inactive
[4]
  Potency: inactive

## CC(=O)O[C@H]1C(=O)[C@@]2(C)C([C@H](OC(=O)c3ccccc3)[C@]3(O)C[C@H](OC(=O)[C@H](O)[C@@H](NC(=O)c4ccccc4)c4ccccc4)C(C)=C1C3(C)C)[C@]1(OC(C)=O)CO[C@@H]1C[C@@H]2O (some centres undefined)
[7]
  Potency: inactive
[8]
  outcome: inactive
[1]
  Potency: inactive
[4]
  Potency: inactive
[10]
  outcome: inactive
[11]
  Potency: inactive
[12]
  outcome: inactive
[13]
  Potency: inactive
[3]
  activity change, negative = inhibition: -37.1% and -87.7%
[14]
  Potency: 0.0681 µM (active)

## O=c1[nH]c(=O)n([C@H]2C[C@@H](O)[C@@H](CO)O2)cc1C(F)(F)F
[1]
  Potency: inactive
[4]
  Potency: inactive

## CC1OC(OC2CC(O)C3(CO)C4C(O)CC5(C)C(C6=CC(=O)OC6)CCC5(O)C4CCC3(O)C2)C(O)C(O)C1O (centres undefined)
[1]
  Potency: inactive
[4]
  Potency: inactive

## C=C1C([C@@]2(C)C(OC(C)=O)CC(=O)O[C@@](C)(COC(C)=O)C2CC(=O)OC)C(OC=O)C(OC(=O)C(O)C(C)CC)[C@]2(C)C(c3ccoc3)CC(=O)C12O (some centres undefined)
[1]
  Potency: inactive
[4]
  Potency: inactive

## CC1=CC(O)C(O)C2(C)C1CC1OC(=O)C(O)C3C(C)C(O)C4(O)OCC13C42 (centres undefined)
[1]
  Potency: inactive
[4]
  Potency: inactive

## NC(N)=Nc1nc(CSCCC(N)=NS(N)(=O)=O)cs1
[1]
  Potency: inactive
[4]
  Potency: inactive

## CN(C)CCc1cc2c(c3c1ccc1ccccc13)OCO2
[1]
  Potency: inactive
[4]
  Potency: inactive

## C[C@@H](N)c1ccc(C(=O)Nc2ccnc3[nH]ccc23)cc1
[1]
  Potency: inactive
[4]
  Potency: inactive
[3]
  activity change, negative = inhibition: -95.9%

## COc1cc2c(c(OC)c1OC)-c1ccc(OC)c(=O)cc1C(N)CC2 (centres undefined)
[1]
  Potency: inactive
[4]
  Potency: 0.178 µM (active)

## CCC[C@H]1NC(=O)[C@H](C)N(C)C(=O)C(C)(C)C(=O)C(C)NC(=O)[C@H](Cc2ccc(OC)cc2)N(C)C(=O)[C@H](C(C)C)N(C)C(=O)CNC(=O)[C@H](CC(C)C)N(C)C(=O)CNC(=O)[C@H]([C@@H](C)CC)OC(=O)[C@H]1C (some centres undefined)
[1]
  Potency: inactive
[4]
  Potency: inactive

## O=C(NOCC(O)CO)c1cc(Br)c(F)c(F)c1Nc1ccc(I)cc1F (centres undefined)
[1]
  Potency: inactive
[4]
  Potency: inactive
[13]
  Potency: inactive
[3]
  activity change, negative = inhibition: -16.5%

## COc1cc(C=CC(=O)O)ccc1O
[1]
  Potency: inactive
[4]
  Potency: inactive

## COc1cc(C(C)C)c(Oc2cnc(NC(CO)CO)nc2N)cc1I
[1]
  Potency: inactive
[4]
  Potency: inactive
[13]
  Potency: inactive
[3]
  Potency: inactive

## CCOC(=O)N1CCN([N+]([O-])=NOc2ccc([N+](=O)[O-])cc2[N+](=O)[O-])CC1
[1]
  Potency: inactive
[4]
  Potency: inactive

## NC(=NCCCCCCN=C(N)N=C(N)Nc1ccc(Cl)cc1)N=C(N)Nc1ccc(Cl)cc1
[1]
  Potency: inactive
[4]
  Potency: inactive
[3]
  Potency: 17.8 µM (active)

## Nc1ncnc2nc(-c3ccc(N4CCOCC4)nc3)cc(-c3cccc(Br)c3)c12
[8]
  outcome: inactive
[1]
  Potency: inactive
[4]
  Potency: inactive
[13]
  Potency: inactive
[3]
  activity change, negative = inhibition: -21.9%

## O=C1NC(=O)C(c2ccccc2[N+](=O)[O-])=C1Nc1ccc(O)c(Cl)c1
[5]
  outcome: inactive
[6]
  outcome: inactive
[7]
  Potency: inactive
[8]
  outcome: inactive
[1]
  Potency: inactive
[4]
  Potency: inactive
[13]
  Potency: inactive

## CC(C)(C)c1nc(-c2cccc(NS(=O)(=O)c3c(F)cccc3F)c2F)c(-c2ccnc(N)n2)s1
[1]
  Potency: inactive
[4]
  Potency: inactive
[15]
  Potency: inactive
[10]
  outcome: inactive
[12]
  outcome: inactive
[13]
  Potency: inactive
[3]
  Potency: 28.2 µM (active)
